From PubChem BioAssay AID1159580 (chemical genetic matrix, 2015)
In all, about 5,500 compounds went through this assay and about 2,000 (36%) were called active. Roughly 18% stayed inconclusive and do not appear here. Cut-off read from the data, not from the text of the source: active = normalized growth mostly below about 0.91 (no sharp cut-off); inconclusive = no clear call, values can overlap the other calls; inactive = mostly above about 0.92. Some of the results follow.

Assay: chemical genetic growth profiling, strain panel (AID 1159580);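 note: tested at 20 µM; growth read once vehicle control cultures reached saturation at 30 °C; 1 = growth at the plate median or of vehicle wells; lower values mean less growth of the strain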
Details: growth OD
[1] = S. cerevisiae deletion strains, locus YAR019C, strain CDC15, stronger effect = lower value
[2] = S. cerevisiae deletion strains, locus YBL105C, strain PKC1, stronger effect = lower value
[3] = S. cerevisiae deletion strains, locus YBR135W, strain CKS1, stronger effect = lower value
[4] = S. cerevisiae deletion strains, locus YBR136W, strain MEC1, stronger effect = lower value
[5] = S. cerevisiae deletion strains, locus YBR160W, strain CDC28, stronger effect = lower value
[6] = S. cerevisiae deletion strains, locus YDL017W, strain CDC7, stronger effect = lower value
[7] = S. cerevisiae deletion strains, locus YDL028C, strain MPS1, stronger effect = lower value
[8] = S. cerevisiae deletion strains, locus YDL101C, strain DUN1, stronger effect = lower value
[9] = S. cerevisiae deletion strains, locus YDL108W, strain KIN28, stronger effect = lower value
[10] = S. cerevisiae deletion strains, locus YDL132W, strain cdc53, stronger effect = lower value
[11] = S. cerevisiae deletion strains, locus YDL214C, strain PRR2, stronger effect = lower value
[12] = S. cerevisiae deletion strains, locus YDR052C, strain DBF4, stronger effect = lower value
[13] = S. cerevisiae deletion strains, locus YDR054C, strain cdc34, stronger effect = lower value
[14] = S. cerevisiae deletion strains, locus YDR226W, strain ADK1, stronger effect = lower value
[15] = S. cerevisiae deletion strains, locus YDR477W, strain SNF1, stronger effect = lower value
[16] = S. cerevisiae deletion strains, locus YER123W, strain YCK3, stronger effect = lower value
[17] = S. cerevisiae deletion strains, locus YER133W, strain GLC7, stronger effect = lower value
[18] = S. cerevisiae deletion strains, locus YFL009W, strain cdc4, stronger effect = lower value
[19] = S. cerevisiae deletion strains, locus YFL029C, strain CAK1, stronger effect = lower value
[20] = S. cerevisiae deletion strains, locus YFR003C, strain YPI1, stronger effect = lower value
[21] = S. cerevisiae deletion strains, locus YFR019W, strain FAB1, stronger effect = lower value
[22] = S. cerevisiae deletion strains, locus YFR028C, strain CDC14, stronger effect = lower value
[23] = S. cerevisiae deletion strains, locus YGR040W, strain KSS1, stronger effect = lower value
[24] = S. cerevisiae deletion strains, locus YGR052W, strain FMP48, stronger effect = lower value
[25] = S. cerevisiae deletion strains, locus YGR092W, strain DBF2, stronger effect = lower value
[26] = S. cerevisiae deletion strains, locus YHR030C, strain SLT2, stronger effect = lower value
[27] = S. cerevisiae deletion strains, locus YHR079C, strain IRE1, stronger effect = lower value
[28] = S. cerevisiae deletion strains, locus YHR082C, strain KSP1, stronger effect = lower value
[29] = S. cerevisiae deletion strains, locus YHR205W, strain SCH9, stronger effect = lower value
[30] = S. cerevisiae deletion strains, locus YIL147C, strain SLN1, stronger effect = lower value
[31] = S. cerevisiae deletion strains, locus YJL095W, strain BCK1, stronger effect = lower value
[32] = S. cerevisiae deletion strains, locus YJL128C, strain PBS2, stronger effect = lower value
[33] = S. cerevisiae deletion strains, locus YJL157C, strain FAR1, stronger effect = lower value
[34] = S. cerevisiae deletion strains, locus YJR016C, strain ILV3, stronger effect = lower value
[35] = S. cerevisiae deletion strains, locus YJR066W, strain TOR1 (second series), stronger effect = lower value
[36] = S. cerevisiae deletion strains, locus YJR066W, strain TOR1, stronger effect = lower value
[37] = S. cerevisiae deletion strains, locus YKL048C, strain ELM1, stronger effect = lower value
[38] = S. cerevisiae deletion strains, locus YKL067W, strain YNK1, stronger effect = lower value
[39] = S. cerevisiae deletion strains, locus YKL101W, strain HSL1, stronger effect = lower value
[40] = S. cerevisiae deletion strains, locus YKL193C, strain SDS22, stronger effect = lower value
[41] = S. cerevisiae deletion strains, locus YKL203C, strain TOR2, stronger effect = lower value
[42] = S. cerevisiae deletion strains, locus YLR113W, strain HOG1, stronger effect = lower value
[43] = S. cerevisiae deletion strains, locus YLR133W, strain CKI1, stronger effect = lower value
[44] = S. cerevisiae deletion strains, locus YLR403W, strain SFP1, stronger effect = lower value
[45] = S. cerevisiae deletion strains, locus YML070W, strain DAK1, stronger effect = lower value
[46] = S. cerevisiae deletion strains, locus YMR001C, strain CDC5, stronger effect = lower value
[47] = S. cerevisiae deletion strains, locus YMR205C, strain PFK2 (second series), stronger effect = lower value
[48] = S. cerevisiae deletion strains, locus YMR277W, strain FCP1, stronger effect = lower value
[49] = S. cerevisiae deletion strains, locus YNL006W, strain LST8, stronger effect = lower value
[50] = S. cerevisiae deletion strains, locus YNL020C, strain ARK1, stronger effect = lower value
[51] = S. cerevisiae deletion strains, locus YNL161W, strain CBK1, stronger effect = lower value
[52] = S. cerevisiae deletion strains, locus YNL183C, strain NPR1, stronger effect = lower value
[53] = S. cerevisiae deletion strains, locus YNL207W, strain RIO2, stronger effect = lower value
[54] = S. cerevisiae deletion strains, locus YNL222W, strain SSU72, stronger effect = lower value
[55] = S. cerevisiae deletion strains, locus YNL307C, strain MCK1 (second series), stronger effect = lower value
[56] = S. cerevisiae deletion strains, locus YOL078W, strain AVO1, stronger effect = lower value
[57] = S. cerevisiae deletion strains, locus YOL136C, strain PFK27, stronger effect = lower value
[58] = S. cerevisiae deletion strains, locus YOR061W, strain CKA2, stronger effect = lower value
[59] = S. cerevisiae deletion strains, locus YOR119C, strain RIO1, stronger effect = lower value
[60] = S. cerevisiae deletion strains, locus YOR231W, strain MKK1, stronger effect = lower value
[61] = S. cerevisiae deletion strains, locus YOR329C, strain SCD5, stronger effect = lower value
[62] = S. cerevisiae deletion strains, locus YPL031C, strain PHO85, stronger effect = lower value
[63] = S. cerevisiae deletion strains, locus YPL153C, strain RAD53, stronger effect = lower value
[64] = S. cerevisiae deletion strains, locus YPL204W, strain HRR25, stronger effect = lower value
[65] = S. cerevisiae deletion strains, locus YPL209C, strain IPL1, stronger effect = lower value
[66] = S. cerevisiae deletion strains, locus YPL256C, strain CLN2, stronger effect = lower value
[67] = S. cerevisiae deletion strains, locus YPR025C, strain CCL1, stronger effect = lower value
[68] = S. cerevisiae deletion strains, locus YPR106W, strain ISR1, stronger effect = lower value
[69] = S. cerevisiae deletion strains, locus YPR111W, strain DBF20, stronger effect = lower value
[70] = S. cerevisiae deletion strains, strain NNK1, stronger effect = lower value
[71] = S. cerevisiae deletion strains, strain TSCII, stronger effect = lower value
[72] = S. cerevisiae deletion strains, locus YAL013W, strain DEP1, stronger effect = lower value
[73] = S. cerevisiae deletion strains, locus YAL040C, strain CLN3, stronger effect = lower value
[74] = S. cerevisiae deletion strains, locus YCL061C, strain MRC1 (second series), stronger effect = lower value
[75] = S. cerevisiae deletion strains, locus YDR150W, strain NUM1, stronger effect = lower value
[76] = S. cerevisiae deletion strains, locus YDR363W, strain ESC2, stronger effect = lower value
[77] = S. cerevisiae deletion strains, locus YER002W, strain NOP16, stronger effect = lower value
[78] = S. cerevisiae deletion strains, locus YGR078C, strain PAC10, stronger effect = lower value
[79] = S. cerevisiae deletion strains, locus YJR075W, strain HOC1, stronger effect = lower value
[80] = S. cerevisiae deletion strains, locus YNL175C, strain NOP13, stronger effect = lower value
[81] = S. cerevisiae deletion strains, locus YNL197C, strain WHI3, stronger effect = lower value
[82] = S. cerevisiae deletion strains, locus YNL224C, strain SQS1, stronger effect = lower value
[83] = S. cerevisiae deletion strains, locus YNL322C, strain KRE1, stronger effect = lower value
[84] = S. cerevisiae deletion strains, locus YOR083W, strain WHI5 (second series), stronger effect = lower value
[85] = S. cerevisiae deletion strains, locus YPL241C, strain CIN2, stronger effect = lower value
[86] = S. cerevisiae deletion strains, locus YMR263W, strain SAP30, stronger effect = lower value
[87] = S. cerevisiae deletion strains, locus YNL128W, strain TEP1, stronger effect = lower value
[88] = S. cerevisiae deletion strains, locus YNL153C, strain GIM3, stronger effect = lower value
[89] = S. cerevisiae deletion strains, locus YPL055C, strain LGE1, stronger effect = lower value

Measured: normalized growth

O=C1/C(=C/c2c[nH]c3ccccc23)CSc2ccccc21
inactive: [1] 0.989 | [2] 0.975 | [3] 0.981 | [4] 0.966 | [5] 0.99 | [6] 0.983 | [7] 0.979 | [8] 0.98 | [9] 0.987 | [10] 0.99 | [11] 0.938 | [12] 0.985 | [13] 0.987 | [14] 0.983 | [15] 0.961 | [16] 0.906 | [17] 0.948 | [18] 0.988 | [19] 0.988 | [20] 0.987 | [21] 0.973 | [22] 0.98 | [23] 0.947 | [24] 1.04 | [25] 0.945 | [26] 1.07 | [27] 1.06 | [28] 1.01 | [29] 0.957 | [30] 0.965 | [31] 1.02 | [32] 0.944 | [33] 0.943 | [34] 0.98 | [35] 0.913 | [36] 1.03 | [37] 0.949 | [38] 0.964 | [39] 0.945 | [40] 0.984 | [41] 1.02 | [42] 1.05 | [43] 0.975 | [44] 0.942 | [45] 0.944 | [46] 0.976 | [47] 0.979 | [48] 0.983 | [49] 0.993 | [50] 0.948 | [51] 0.991 | [52] 1.05 | [53] 0.997 | [54] 0.982 | [55] 0.995 | [56] 0.994 | [57] 0.931 | [58] 0.958 | [59] 0.982 | [60] 1.05 | [61] 0.99 | [62] 0.947 | [63] 0.924 | [64] 0.928 | [65] 0.989 | [66] 1.04 | [67] 0.986 | [68] 0.978 | [69] 0.979 | [70] 0.98 | [71] 0.984

N#C/C(=C\c1c[nH]c2ccccc12)C(=O)c1ccc(O)c(O)c1
inactive: [72] 1.02 | [73] 0.987 | [74] 1.02 | [75] 1.01 | [76] 1.03 | [77] 1.01 | [78] 1.02 | [79] 0.996 | S. cerevisiae deletion strains, locus YMR307W, strain GAS1, stronger effect = lower value 1.03 | [80] 1 | [81] 1.02 | [82] 1 | [83] 1 | [84] 0.973 | [85] 1.02

O=C1NC(=S)NC(=O)C1=Cc1cccc2ccccc12
inactive: [72] 0.975 | S. cerevisiae deletion strains, locus YBR229C, strain ROT2, stronger effect = lower value 0.989 | S. cerevisiae deletion strains, locus YCL061C, strain MRC1, stronger effect = lower value 0.97 | [8] 0.963 | [75] 0.891 | S. cerevisiae deletion strains, locus YEL061C, strain CIN8, stronger effect = lower value 0.976 | [78] 0.976 | [26] 0.709 | S. cerevisiae deletion strains, locus YHR087W, strain rtc3, stronger effect = lower value 0.913 | [79] 0.928 | S. cerevisiae deletion strains, locus YKL190W, strain CNB1, stronger effect = lower value 1 | S. cerevisiae deletion strains, locus YLR039C, strain RIC1, stronger effect = lower value 0.841 | S. cerevisiae deletion strains, locus YLR058C, strain SHM2 (second series), stronger effect = lower value 0.99 | S. cerevisiae deletion strains, locus YLR085C, strain ARP6, stronger effect = lower value 0.907 | S. cerevisiae deletion strains, locus YLR262C, strain YPT6, stronger effect = lower value 0.879 | S. cerevisiae deletion strains, locus YML094W, strain GIM5, stronger effect = lower value 0.954 | S. cerevisiae deletion strains, locus YMR219W, strain ESC1, stronger effect = lower value 0.985 | [86] 0.93 | [87] 0.991 | [88] 0.979 | S. cerevisiae deletion strains, locus YNL298W, strain CLA4 (second series), stronger effect = lower value 0.995 | [83] 0.986 | S. cerevisiae deletion strains, locus YNR030W, strain Alg12, stronger effect = lower value 0.988 | [89] 0.92 | [85] 0.983 | S. cerevisiae deletion strains, locus YPR135W, strain CTF4, stronger effect = lower value 0.806 | S. cerevisiae strains, strain wild type, stronger effect = lower value 0.998

Cc1ccc(OCC(O)C(C)NC(C)C)c2c1CCC2 (centres undefined)
inactive: [73] 0.989 | [74] 0.993 | [75] 1.01 | [76] 0.961 | [77] 0.977 | [78] 0.982 | S. cerevisiae deletion strains, locus YGR229C, strain SMI1, stronger effect = lower value 1.01 | [86] 1 | [87] 0.985 | [88] 1 | [80] 0.982 | [81] 0.972 | [82] 1 | [84] 1 | [89] 1

O=C(NC(=S)NNc1ncc(C(F)(F)F)cc1Cl)c1cccs1
active: [1] 0.665 | [2] 0.764 | [3] 0.604 | [4] 0.537 | [5] 0.692 | [6] 0.727 | [7] 0.537 | [8] 0.576 | [9] 0.726 | [10] 0.588 | [11] 0.218 | [12] 0.581 | [13] 0.492 | [14] 0.527 | [15] 0.31 | [16] 0.17 | [17] 0.37 | [18] 0.51 | [19] 0.59 | [20] 0.738 | [21] 0.384 | [22] 0.482 | [23] 0.28 | [24] 0.171 | [25] 0.163 | [26] 0.287 | [27] 0.294 | [28] 0.296 | [29] 0.244 | [30] 0.609 | [31] 0.244 | [32] 0.328 | [33] 0.198 | [34] 0.624 | [35] 0.15 | [36] 0.237 | [37] 0.256 | [38] 0.17 | [39] 0.242 | [40] 0.629 | [41] 0.234 | [42] 0.252 | [43] 0.251 | [44] 0.123 | [45] 0.247 | [46] 0.549 | [47] 0.23 | [48] 0.413 | [49] 0.714 | [50] 0.211 | [51] 0.533 | [52] 0.195 | [53] 0.6 | [54] 0.559 | [55] 0.146 | [56] 0.585 | [57] 0.276 | [58] 0.242 | [59] 0.237 | [60] 0.256 | [61] 0.727 | [62] 0.441 | [63] 0.283 | [64] 0.315 | [65] 0.736 | [66] 0.367 | [67] 0.745 | [68] 0.472 | [69] 0.453 | [70] 0.492 | [71] 0.524
